Rows were chosen to be rich in hits. Some 2.3% of all compounds tested hit in one or more screens of this group.
MsrA act – activates bovine MsrA enzyme. purified bovine MsrA, absorbance read-out. activation, % at 10.6 µM. 0.3% of 360,000 active; in the data active means activation above about 7.5%;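 further: 0% = vehicle and 100% = reference activator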
MsrA inh – inhibits bovine methionine sulfoxide reductase A; purified bovine MsrA, absorbance read-out; inhibition, % at 15.5 µM; 0.75% of 360,000 active; AID 651718; in the data active means inhibition above about 4.5%;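 further: 0% = vehicle wells with enzyme and 100% = reference inhibitor wells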
PP1 inh – counter-screen for PP5 inhibitors: inhibitors of human PP1-alpha; P62136; purified PP1alpha, OMFP fluorescence; inhibition, % at 6.7 µM; 0.9% of 320,000 active;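 active means inhibition above the mean inhibition of all tested compounds plus 3 SD, computed separately for each screening campaign, cut at about 15% in these data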
PP5 primary – inhibitors of human protein phosphatase 5 (PP5) | purified PP5c, OMFP substrate fluorescence | inhibition, % at 6.7 µM | 0.18% of 320,000 active | AID 1987;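 active means inhibition above the campaign's mean inhibition across all tested compounds plus 3 SD, cut at about 9.5% in these data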;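 further: 0% = DMSO only and 100% = 100 µM cantharidin control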
Target sequence (P53041 whole entry, looked up): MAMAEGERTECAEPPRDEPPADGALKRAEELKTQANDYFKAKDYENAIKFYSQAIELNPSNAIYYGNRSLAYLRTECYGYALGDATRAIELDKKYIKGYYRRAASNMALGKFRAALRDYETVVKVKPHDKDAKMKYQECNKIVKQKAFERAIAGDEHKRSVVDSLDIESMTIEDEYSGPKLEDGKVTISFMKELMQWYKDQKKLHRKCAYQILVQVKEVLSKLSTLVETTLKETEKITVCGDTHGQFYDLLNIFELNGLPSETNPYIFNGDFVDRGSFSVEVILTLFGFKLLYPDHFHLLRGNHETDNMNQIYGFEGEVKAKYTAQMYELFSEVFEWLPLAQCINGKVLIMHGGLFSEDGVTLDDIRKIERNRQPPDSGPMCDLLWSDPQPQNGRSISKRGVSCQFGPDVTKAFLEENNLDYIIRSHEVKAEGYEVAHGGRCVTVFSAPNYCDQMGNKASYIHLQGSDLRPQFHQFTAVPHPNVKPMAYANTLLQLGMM
EBNA-1 inhibitor – blocks EBNA-1 binding to DNA | EBNA-1 DNA binding, fluorescence polarization | inhibition, % at 14.8 µM | 0.34% of 300,000 active; in the data active means inhibition above about 28%
ZTA DNA inh – blocks Epstein-Barr virus ZTA, an EBNA-1 counter-screen; P03206; ZTA-DNA binding, fluorescence polarization; inhibition, % at 11 µM; 0.15% of 320,000 active; AID 2234; in the data active means inhibition above about 33%
PP1 inh confirm – human PP1 phosphatase inhibition, confirmation | shares compounds with PP1 inh | purified PP1alpha, OMFP substrate fluorescence | inhibition, % at 6.7 µM | 52% of 1,900 active | AID 2358;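 active means mean PP1 inhibition above a set limit taken from the earlier primary screen, cut at about 15% in these data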
PP5 counter – inhibits human PP5 phosphatase in PP1 counter-screen; shares compounds with PP1 inh; purified PP5c, OMFP fluorescence; inhibition, % at 6.7 µM; 4% of 1,900 active; AID 2360;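 active means mean PP5 inhibition over triplicate wells above about 9.5% taken from the earlier PP1 screen, limit read from the data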
An asterisk follows results filed as active.

How did CC1(C)CC(=O)c2sc(N3CCCCC3)nc2C1 do in these assays?
MsrA act: -8; MsrA inh: 4; PP1 inh: -2; PP5 primary: -3; EBNA-1 inhibitor: 0; ZTA DNA inh: -15

What do the screens show for `COCCn1c(N)c(S(=O)(=O)c2cccs2)c2nc3ccccc3nc21`?
MsrA act: -4; MsrA inh: 3; PP1 inh: -9; PP5 primary: 6; EBNA-1 inhibitor: -13; ZTA DNA inh: -14

How did COCc1[nH]nc2c1C(c1ccccc1)NC2=O (stereo unspecified) do in these assays?
MsrA inh: 1

What do the screens show for `O=C1CC(=O)C(n2cncn2)C(c2cccc(Cl)c2)C1` (stereo unspecified)?
MsrA act: 0; MsrA inh: 0; PP1 inh: 22*; PP5 primary: 2; EBNA-1 inhibitor: 3; ZTA DNA inh: -1; PP1 inh confirm: -6; PP5 counter: -6

Results for Cc1ccc(C2CC(c3cccs3)=NN2C(=O)CSc2nc(=O)n3ccc(C)cc3n2)cc1 (stereo unspecified) ?
MsrA act: -4; MsrA inh: 2; PP1 inh: 22*; PP5 primary: -2; EBNA-1 inhibitor: 6; ZTA DNA inh: -22; PP1 inh confirm: 16*; PP5 counter: 2

What do the screens show for `CC1CCN(S(=O)(=O)c2ccc(C(=O)Nc3nnc(C4CC4)o3)cc2)CC1`?
MsrA act: -4; MsrA inh: 0; PP1 inh: 23*; PP5 primary: 2; EBNA-1 inhibitor: 2; ZTA DNA inh: -17; PP1 inh confirm: 23*; PP5 counter: 6

How did O=C(O)c1cc(-c2cccs2)nn1-c1ccccc1 do in these assays?
MsrA act: -7; MsrA inh: 0; PP1 inh: 28*; PP5 primary: -1; EBNA-1 inhibitor: 4; ZTA DNA inh: 0; PP1 inh confirm: 24*; PP5 counter: -5

Results for CCOC(=O)C1(C)C=C(Nc2ccccc2)C(=O)N1c1ccccc1 (stereo unspecified) ?
MsrA act: -2; MsrA inh: 2; PP1 inh: 29*; PP5 primary: 1; EBNA-1 inhibitor: -9; ZTA DNA inh: 3; PP1 inh confirm: 1; PP5 counter: -2

How did COc1ccc(CCNc2ccc(C(CC(N)=O)NC(=O)c3ccc(Br)cc3)cc2[N+](=O)[O-])cc1 (stereo unspecified) do in these assays?
MsrA act: 0; MsrA inh: 1; PP1 inh: 18*; PP5 primary: 0; EBNA-1 inhibitor: 7; ZTA DNA inh: 4; PP1 inh confirm: 25*; PP5 counter: -2

What do the screens show for `CCOC(=O)c1cnc(-n2nc(C)cc2C)nc1NCCc1ccccc1`?
MsrA act: -3; MsrA inh: 1; PP1 inh: 57*; PP5 primary: 7; EBNA-1 inhibitor: -5; ZTA DNA inh: 9; PP1 inh confirm: 51*; PP5 counter: -1

Results for Cc1[nH]n(-c2cccc3ccccc23)c(=O)c1C=Nc1ccc2[nH]c(=O)[nH]c2c1 ?
MsrA act: -2; MsrA inh: 3; PP1 inh: -1; PP5 primary: 0; EBNA-1 inhibitor: -5; ZTA DNA inh: 15

Results for CCOC(=O)C1(Cc2ccccc2C)CCCN(C(=O)c2ccc(OC)o2)C1 (stereo unspecified) ?
MsrA act: 1; MsrA inh: -1; PP1 inh: 26*; PP5 primary: 4; EBNA-1 inhibitor: -6; ZTA DNA inh: 3; PP1 inh confirm: -2; PP5 counter: -2

How did CC(C)(C)NC(=O)N1CCN(c2nc(-c3ccccc3)ns2)CC1 do in these assays?
MsrA act: -3; MsrA inh: -1; PP1 inh: 53*; PP5 primary: 1; EBNA-1 inhibitor: 1; ZTA DNA inh: 8; PP1 inh confirm: 0; PP5 counter: -2

Results for COc1ccc2c(Cl)c(C(=O)NCCCn3ccnc3)sc2c1Cl ?
MsrA act: -1; MsrA inh: 0; PP1 inh: 18*; PP5 primary: -3; EBNA-1 inhibitor: 8; ZTA DNA inh: 3; PP1 inh confirm: 3; PP5 counter: -4

Results for CC(=O)NC(CC(=O)NCCc1ccccc1)c1ccccc1 (stereo unspecified) ?
MsrA act: -4; MsrA inh: -1

What do the screens show for `N=c1n(CCCOc2ccccc2Cl)c2ccccc2n1CC(N)=O`?
MsrA act: -6; MsrA inh: -1; PP1 inh: 3; PP5 primary: 0; EBNA-1 inhibitor: 0; ZTA DNA inh: 5

What do the screens show for `Cc1ccc(/C=C2/NC(=O)N(Cc3ccccc3)C2=O)o1`?
MsrA act: -3; MsrA inh: 0; PP1 inh: 1; PP5 primary: 0; EBNA-1 inhibitor: 5; ZTA DNA inh: 0

What do the screens show for `Oc1ccccc1Nc1nc(NCc2ccco2)c2ccccc2n1`?
MsrA act: 1; MsrA inh: 1; PP1 inh: 7; PP5 primary: 6; EBNA-1 inhibitor: -5; ZTA DNA inh: -11

Results for Cc1cc(C2=NNC(=NC3CCCCC3)SC2)c(C)n1-c1c(C)n(C)n(-c2ccccc2)c1=O ?
MsrA act: -2; MsrA inh: 0; PP1 inh: 19*; PP5 primary: 2; EBNA-1 inhibitor: 1; ZTA DNA inh: 13; PP1 inh confirm: 0; PP5 counter: -3

What do the screens show for `O=C(NN1C(=O)/C(=C/C=C/c2ccco2)SC1=S)c1ccccc1O`?
MsrA act: -6; MsrA inh: 1; PP1 inh: 33*; PP5 primary: 0; EBNA-1 inhibitor: 37*; ZTA DNA inh: 49*; PP1 inh confirm: 14; PP5 counter: -3

How did Cc1ccc(NC(=O)CSc2nc(NS(=O)(=O)c3ccccc3)cc(=O)[nH]2)cc1 do in these assays?
MsrA act: -4; PP1 inh: 22*; PP5 primary: 4; EBNA-1 inhibitor: 6; ZTA DNA inh: 12; PP1 inh confirm: -1; PP5 counter: -6

How did COc1ccc(/C=N/NC(=O)c2cccc([N+](=O)[O-])c2)cc1O do in these assays?
MsrA act: -3; MsrA inh: 1; PP1 inh: -3; PP5 primary: 3; EBNA-1 inhibitor: 5; ZTA DNA inh: 1

How did Cn1c2ccccc2c(=O)c2ccc(C#CC3(O)CCCCC3)cc21 do in these assays?
MsrA act: -1; MsrA inh: 0; PP1 inh: 4; PP5 primary: -2; EBNA-1 inhibitor: -4; ZTA DNA inh: 7

What do the screens show for `Nc1cc(=O)[nH]c(SCC(=O)N2N=C(c3ccc(Cl)cc3)CC2c2ccco2)n1` (stereo unspecified)?
MsrA act: -2; MsrA inh: -1; PP1 inh: 20*; PP5 primary: 4; EBNA-1 inhibitor: -3; ZTA DNA inh: -11; PP1 inh confirm: 10; PP5 counter: -4
